Some test systems named below: T-47D breast; BT-549 breast; MDA-MB-435 melanoma; SW-620 colon; MCF7 breast; HCT-116 colon; HCC-2998 colon; KM12 colon.
What all share (assay): NCI-60 one-dose screen, 48 h (100 = growth as untreated, 0 = no growth, -100 = all killed)
What all share (conditions): 10 µM unless noted

“And” between values parts separate entries of the source, which are not always exact repeats. Equal values may be shown once. Compounds without any hit were thinned out: in the full panel of roughly 83,000, 20% have a hit.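 Cells were grown in 96-well plates and exposed to the test compound at a single concentration for 48 hours; results are reported as percent growth, with values below 10 considered active.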 The source made the active and inactive calls.

As for `CCc1c(CC(=O)O)c2cc(C)ccc2n1Cc1ccc(Cl)cc1`, the growth with T-47D breast was 86.3% (inactive) and -2.2% (active); with BT-549 breast it was 94% (inactive) and 183% (inactive); with MDA-MB-435 melanoma, 114% (inactive) and 97.4% (inactive); in the experiment with SW-620 colon, 102% (inactive); in the experiment with MCF7 breast it was 98.1% (inactive) and 95.4% (inactive); with HCT-116 colon it was 97.1% (inactive) and 110% (inactive). Besides, the growth with HCC-2998 colon is 125% (inactive) and 98.4% (inactive); in the experiment with KM12 colon, 96% (inactive) and 95.3% (inactive).

`CCC(C)C1(C2CCCC2)NC(=O)NC1=O` (stereo not given): the growth with T-47D breast was 97.1% (inactive) and 98.3% (inactive); in the experiment with BT-549 breast, 107% (inactive); in the experiment on MDA-MB-435 melanoma, 121% (inactive) and 102% (inactive); with SW-620 colon it was 112% (inactive) and 98.9% (inactive); in the experiment with MCF7 breast it was 99.3% (inactive) and 97.3% (inactive); with HCT-116 colon, 100% (inactive) and 112% (inactive). In addition, the growth was 103% (inactive) and 102% (inactive) with HCC-2998 colon; 106% (inactive) and 111% (inactive) with KM12 colon.

On to `NC(=O)c1ccccc1OCC(O)CO` (stereo not given), for which the growth was 130% (inactive) in the experiment on T-47D breast; 109% (inactive) in the experiment on BT-549 breast; 90% (inactive) in the experiment on MDA-MB-435 melanoma; 101% (inactive) in the experiment on SW-620 colon; 94.1% (inactive) in the experiment with MCF7 breast; 112% (inactive) in the experiment on HCT-116 colon. Moreover, the growth is 114% (inactive) in the experiment on HCC-2998 colon and 115% (inactive) in the experiment on KM12 colon.

Take `Cn1c(=O)n(-c2ccc(C(C)(C)C#N)cc2)c2c3cc(-c4cnc5ccccc5c4)ccc3ncc21`: the growth with T-47D breast is -12.2% (active) and -4.13% (active); in the experiment with BT-549 breast, -8.12% (active) and -14.5% (active); in the experiment with MDA-MB-435 melanoma it was 2.94% (active) and 5.92% (active); in the experiment with SW-620 colon, 8% (active) and 3.15% (active); in the experiment with MCF7 breast, 4.64% (active) and -3.88% (active); with HCT-116 colon, 16.8% (inactive) and 13% (inactive). In addition, the growth in the experiment on HCC-2998 colon is 1.76% (active) and 7.09% (active); in the experiment with KM12 colon, 3.33% (active) and -9.75% (active).

`O=S1(=O)CC(Br)C(Br)C1` (stereo not given): the growth was 34.5% (inactive) and 63% (inactive) with T-47D breast; 77.7% (inactive) and 82.9% (inactive) in the experiment on BT-549 breast; 80.5% (inactive) and 95.1% (inactive) in the experiment with MDA-MB-435 melanoma; 32.1% (inactive) and 29.8% (inactive) in the experiment with SW-620 colon; 56.9% (inactive) and 63.7% (inactive) in the experiment with MCF7 breast; 18.2% (inactive) and 66.8% (inactive) in the experiment on HCT-116 colon. Also, the growth was 102% (inactive) and 117% (inactive) with HCC-2998 colon; 105% (inactive) and 116% (inactive) with KM12 colon.

As to `CC(O)Cn1cnc2c1c(=O)n(C)c(=O)n2C` (stereo not given), the growth in the experiment with T-47D breast is 85.8% (inactive); in the experiment with BT-549 breast, 83.5% (inactive); in the experiment with MDA-MB-435 melanoma it was 109% (inactive); in the experiment with SW-620 colon, 113% (inactive); in the experiment with MCF7 breast, 92.8% (inactive); with HCT-116 colon it was 102% (inactive). Moreover, the growth was 106% (inactive) in the experiment on HCC-2998 colon and 104% (inactive) in the experiment on KM12 colon.

Regarding `Oc1ccc(/C=C/c2ccccc2)cc1`, the growth in the experiment on T-47D breast is 97.4% (inactive) and 92.3% (inactive); in the experiment on BT-549 breast it was 62.6% (inactive) and 68.1% (inactive); with MDA-MB-435 melanoma, 76% (inactive) and 74.8% (inactive); with SW-620 colon it was 72.1% (inactive) and 62.7% (inactive); in the experiment with MCF7 breast it was 65% (inactive) and 75% (inactive); with HCT-116 colon it was 75.8% (inactive) and 73.8% (inactive). Further, the growth is 86.8% (inactive) and 86.5% (inactive) with HCC-2998 colon; 54% (inactive) and 54.6% (inactive) with KM12 colon.

For `CC(=O)Nc1ccc2cc3ccc(NC(C)=O)cc3nc2c1`, the growth in the experiment with T-47D breast was 81.6% (inactive) and 69.9% (inactive); in the experiment on BT-549 breast, 106% (inactive) and 92.9% (inactive); in the experiment with MDA-MB-435 melanoma, 83.6% (inactive) and 92.6% (inactive); in the experiment on SW-620 colon it was 90% (inactive) and 91.3% (inactive); with MCF7 breast it was 68.3% (inactive) and 85.1% (inactive); with HCT-116 colon, 92.3% (inactive) and 81.3% (inactive). The growth with HCC-2998 colon is 77.1% (inactive); in the experiment with KM12 colon, 79.6% (inactive) and 89.5% (inactive).

For the compound `CC(C)CNC(=O)c1ccccc1C(=O)NC1(C(=O)NCC(C)C)CCCC1`, the growth is 106% (inactive) and 95.5% (inactive) with T-47D breast; 122% (inactive) and 115% (inactive) in the experiment with BT-549 breast; 101% (inactive) and 105% (inactive) in the experiment on MDA-MB-435 melanoma; 102% (inactive) and 106% (inactive) with SW-620 colon; 103% (inactive) and 106% (inactive) in the experiment with MCF7 breast; 106% (inactive) and 104% (inactive) with HCT-116 colon. For the same compound, the growth is 101% (inactive) and 103% (inactive) in the experiment on HCC-2998 colon; 112% (inactive) and 104% (inactive) with KM12 colon.

Take `Clc1ccc(NC(Nc2ccc(Cl)cc2)C(Cl)(Cl)Cl)cc1`: the growth in the experiment on T-47D breast is 67.7% (inactive) and 82.8% (inactive); with BT-549 breast, 69.3% (inactive) and 85.8% (inactive); in the experiment on MDA-MB-435 melanoma, 62.9% (inactive) and 97.7% (inactive); in the experiment with SW-620 colon, 69% (inactive) and 98% (inactive); with MCF7 breast, 88.9% (inactive) and 92.1% (inactive); with HCT-116 colon, 61.9% (inactive) and 85.4% (inactive). In addition, the growth in the experiment with HCC-2998 colon is 80.6% (inactive) and 92.4% (inactive); in the experiment with KM12 colon it was 48.6% (inactive) and 84.9% (inactive).

The record behind these values is PubChem BioAssay (NCI).
